What all share (experiment): NCI-60 one-dose screen, 48 h (100 = growth as untreated, 0 = no growth, -100 = all killed)
In one assay the test system is NCI-H23 lung. The note with it: 10 µM unless noted.
Another assay deals with NCI-H226 lung. The note with it: 10 µM unless noted.
The test system of a further assay is NCI-H322M lung. The note with it: 10 µM unless noted.
In a further assay the test system is HOP-62 NSCLC. The note with it: 10 µM unless noted.
The subject of a further assay is NCI-H460 lung. The note with it: 10 µM unless noted.
The next assay deals with HOP-92 NSCLC. The note with it: 10 µM unless noted.
For a further assay, the system named is A549/ATCC NSCLC. As to conditions: 10 µM unless noted.
A further assay concerns 786-0 renal. The note with it: 10 µM unless noted.
For another assay, the system named is COLO 205 colon. The note with it: 10 µM unless noted.
Another assay relates to DU-145 prostate. The note with it: 10 µM unless noted.
For a further assay, the system named is K-562 leukemia. The note with it: 10 µM unless noted.
A further assay concerns MALME-3M melanoma. As to conditions: 10 µM unless noted.
In a further assay the test system is MDA-MB-231 breast. The note with it: 10 µM unless noted.
The subject of the next assay is RXF 393 renal. The note with it: 10 µM unless noted.
A further assay deals with SF-268 CNS. The note with it: 10 µM unless noted.
The next assay deals with SF-295 CNS. The note with it: 10 µM unless noted.
A further assay deals with SF-539 CNS. The note with it: 10 µM unless noted.
In another assay the test system is UACC-257 melanoma. As to conditions: 10 µM.
The test system of a further assay is M14 melanoma. The note with it: 10 µM unless noted.
A further assay has as its system NCI-H522 lung. As to conditions: 10 µM unless noted.

Among the data in PubChem BioAssay (NCI) are growth values, retold here.

Compounds without any hit were thinned out: in the full panel of roughly 83,000, 20% have a hit.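 Assay: single dose, 48 h. Readout: percent growth (0 = no net growth; negative = cell death). Active: <10.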 Unmarked numbers belong to inactive results. Active and inactive are the calls of the source.

`COc1ccc(-n2cnc3c(sc4ncc(Cl)cc43)c2=O)cc1`: the growth in the assay on NCI-H23 lung is 93.4%; in the assay with NCI-H226 lung it was 97.8%; with NCI-H322M lung it was 45.7%; with HOP-62 NSCLC, 96.9%; in the assay with NCI-H460 lung it was 49.1%; with HOP-92 NSCLC, 42.9%. The growth is 67% with A549/ATCC NSCLC; 76.8% with 786-0 renal; 113% with COLO 205 colon; 83.6% in the assay with DU-145 prostate; 87.9% with K-562 leukemia; 88.2% in the assay with MALME-3M melanoma. For the same compound, the growth with MDA-MB-231 breast was 113%; in the assay on RXF 393 renal, 106%; in the assay on SF-268 CNS, 65.8%; in the assay on SF-295 CNS, 44.2%; in the assay with SF-539 CNS, 91.6%; in the assay with UACC-257 melanoma, 90.8%. In the assay on M14 melanoma, the growth was 105%.
Consider `O=C(NNC(=S)Nc1ccccc1)c1ccccn1`, for which the growth is 73.1% in the assay with NCI-H23 lung; 43.4% in the assay with NCI-H226 lung; 23.3% in the assay on NCI-H322M lung; 37.9% with HOP-62 NSCLC; 21.2% with NCI-H460 lung; 16.7% in the assay with HOP-92 NSCLC. Besides, the growth is 24.3% with A549/ATCC NSCLC; 22.6% in the assay with 786-0 renal; 22.5% in the assay with COLO 205 colon; 42.9% in the assay on DU-145 prostate; 28.6% with K-562 leukemia; 24.2% in the assay on MALME-3M melanoma. Besides, the growth in the assay with MDA-MB-231 breast was 43.5%; in the assay with RXF 393 renal it was 35.4%; in the assay on SF-268 CNS, 36.7%; in the assay on SF-295 CNS, 42.1%; in the assay on SF-539 CNS, 31.5%; in the assay on UACC-257 melanoma, 18.9%. In addition, the growth in the assay with M14 melanoma is 25.3%.
As to `C/C(=N\NC(=O)CC#N)c1cc2cc(Cl)ccc2o1`, the growth is 97.2% with NCI-H23 lung; 94.6% in the assay with NCI-H226 lung; 97.2% in the assay with NCI-H322M lung; 92.8% with HOP-62 NSCLC; 94.2% in the assay on NCI-H460 lung; -13.3% (active) in the assay with HOP-92 NSCLC. Also, the growth in the assay on 786-0 renal is 105%; in the assay with COLO 205 colon it was 99.7%; in the assay with DU-145 prostate it was 103%; in the assay on K-562 leukemia, 96.6%; in the assay with MALME-3M melanoma it was 102%; with MDA-MB-231 breast, 93.9%. Besides, the growth in the assay on SF-268 CNS was 102%; in the assay with SF-295 CNS, 99.7%; with SF-539 CNS, 82.9%; in the assay with M14 melanoma, 104%.
As to `CN1C(=O)[C@H]2c3c1cccc3[C@@]13NC(=O)O[C@H]1[C@H](CCC3(C)C)C2(C)C`, the growth in the assay on NCI-H23 lung is 103%; in the assay on NCI-H226 lung, 95.2%; in the assay on NCI-H322M lung it was 108%; with HOP-62 NSCLC, 96%; in the assay on NCI-H460 lung, 105%; with HOP-92 NSCLC, 81.9%. Moreover, the growth in the assay on A549/ATCC NSCLC is 93.7%; in the assay with 786-0 renal, 96.6%; in the assay on COLO 205 colon, 107%; in the assay on DU-145 prostate, 106%; in the assay with K-562 leukemia it was 82.6%; with MALME-3M melanoma it was 110%. In addition, the growth in the assay with MDA-MB-231 breast is 88.6%; in the assay on RXF 393 renal, 101%; with SF-268 CNS it was 95.2%; in the assay with SF-295 CNS it was 75%; in the assay with SF-539 CNS it was 98%; in the assay with UACC-257 melanoma, 104%. Besides, in the assay with M14 melanoma, the growth is 108%.
Turning to `COc1ccc(S(=O)(=O)NCCNc2nccc(-c3c(-c4ccccc4)nc4sccn34)n2)cc1`, the growth was 13.2% in the assay on NCI-H226 lung; 45.9% with NCI-H322M lung; 64.4% in the assay with HOP-62 NSCLC; 23.6% in the assay with NCI-H460 lung; 48.9% with HOP-92 NSCLC; 41% in the assay on NCI-H522 lung. Besides, the growth in the assay with A549/ATCC NSCLC was 18.4%; in the assay on 786-0 renal it was 32%; in the assay with COLO 205 colon it was 1.41% (active); with DU-145 prostate, 20.2%; in the assay on K-562 leukemia it was 18.5%; in the assay on MALME-3M melanoma, 60.9%. The growth is 36.6% in the assay on MDA-MB-231 breast; 30.8% in the assay with RXF 393 renal; 20.5% in the assay with SF-268 CNS; 16.6% with SF-295 CNS; 45.3% in the assay on SF-539 CNS; 46% in the assay on UACC-257 melanoma. Besides, in the assay on M14 melanoma, the growth was 29.4%.
For `CC(C)C(C(=O)CCN(C)C)c1ccc(Cl)cc1` (stereo unspecified), the growth in the assay on NCI-H226 lung was 94.9%; with NCI-H322M lung it was 99.3%; in the assay on HOP-62 NSCLC, 98.4%; with NCI-H460 lung, 104%; in the assay on HOP-92 NSCLC it was 96.8%; in the assay on NCI-H522 lung, 74.2%. Also, the growth in the assay on A549/ATCC NSCLC is 61.6%; with 786-0 renal, 102%; with COLO 205 colon it was 106%; with DU-145 prostate, 88.6%; in the assay with K-562 leukemia, 96.7%; in the assay on MALME-3M melanoma, -90.7% (active). The growth with MDA-MB-231 breast is 101%; with SF-268 CNS it was 100%; in the assay on SF-295 CNS it was 106%; in the assay on SF-539 CNS, 103%; in the assay with M14 melanoma, 92.5%.
`COc1ccc(C(=O)c2cc(OC)c(OC)c(OC)c2)cc1/C=C/C(=O)c1ccc(OC)c(OC)c1`: the growth in the assay on NCI-H226 lung is 55.6%; with NCI-H322M lung it was 54.7%; with HOP-62 NSCLC, 58.6%; in the assay with NCI-H460 lung it was 18.4%; in the assay on HOP-92 NSCLC, 39.4%; in the assay on NCI-H522 lung, 3.99% (active). Moreover, the growth in the assay on A549/ATCC NSCLC is 57.1%; with 786-0 renal, 55.9%; in the assay with COLO 205 colon, 31.3%; in the assay with DU-145 prostate, -4.98% (active); with K-562 leukemia, 12.3%; in the assay with MALME-3M melanoma, 56.6%. Besides, the growth in the assay on MDA-MB-231 breast is 26.1%; with RXF 393 renal, 29.3%; in the assay on SF-268 CNS, 17%; with SF-295 CNS it was -46.2% (active); in the assay with SF-539 CNS, -23.5% (active); with UACC-257 melanoma it was 49.1%. In the assay with M14 melanoma, the growth is 36.2%.
In the case of `O=C(O)c1ccc(-n2c(=O)c3ccccc3c3ccccc3c2=O)cc1`, the growth is 99.8% in the assay with NCI-H226 lung; 108% in the assay on NCI-H322M lung; 102% in the assay on HOP-62 NSCLC; 115% in the assay on NCI-H460 lung; 110% with HOP-92 NSCLC; 106% in the assay with A549/ATCC NSCLC. Further, the growth in the assay on 786-0 renal is 109%; in the assay with COLO 205 colon, 105%; with DU-145 prostate, 113%; in the assay with K-562 leukemia, 103%; in the assay with MALME-3M melanoma, 109%; with MDA-MB-231 breast it was 106%. For the same compound, the growth was 108% in the assay with RXF 393 renal; 99.5% in the assay with SF-268 CNS; 92.7% with SF-295 CNS; 97.1% in the assay with SF-539 CNS; 102% with UACC-257 melanoma; 117% in the assay on M14 melanoma.
